# From PubChem
# The list is not random: actives were taken first. Their share in the collection is about 9.8%.
# HPGD inh = blocks human HPGD enzyme activity | P15428 | purified HPGD, NADH fluorescence kinetic, PGE2 substrate | Potency, µM, without a hit: top-dose activity change, negative = inhibition, hits mostly inhibitors | 150,000 compounds, 4.3% hits | AID 894; also: potency is read from the fitted curve at half-maximal effect; % is scaled to controls: 0 for no effect and ±100 for the full control effect
# Target sequence (P15428 whole entry, looked up): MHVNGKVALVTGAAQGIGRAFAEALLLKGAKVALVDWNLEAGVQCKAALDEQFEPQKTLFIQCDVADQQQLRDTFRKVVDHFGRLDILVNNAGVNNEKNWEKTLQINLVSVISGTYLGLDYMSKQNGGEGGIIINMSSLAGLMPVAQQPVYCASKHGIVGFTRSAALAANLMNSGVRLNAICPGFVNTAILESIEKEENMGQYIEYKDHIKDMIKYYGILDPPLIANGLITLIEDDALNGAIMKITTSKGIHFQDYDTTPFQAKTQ
#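 NADH formation kinetics: reaction with 30 uM PGE2 and 1 mM NAD+ (final), 20 nM enzyme, Tris-HCl pH 8 with Tween 20, after 15 min compound preincubation at room temperature. Fluorescence change, last versus first of five reads.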
# JMJD2E inh = inhibitors of human JMJD2E histone demethylase; Potency, µM (series often up to 57.1 µM), without a hit: top-dose activity change, negative = inhibition, actives largely listed as inhibitors; B2RXH2; JMJD2E catalytic domain, FDH-coupled NADH fluorescence (FDH is formaldehyde dehydrogenase); 230,000 compounds, 1.6% hits;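 also: potency is read from the fitted curve at half-maximal effect; 0% = wells with enzyme and -100% = buffer wells without enzyme; nearly all actives have a fitted effect of over 50% in size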
# Target sequence (B2RXH2 1-337 limits assumed): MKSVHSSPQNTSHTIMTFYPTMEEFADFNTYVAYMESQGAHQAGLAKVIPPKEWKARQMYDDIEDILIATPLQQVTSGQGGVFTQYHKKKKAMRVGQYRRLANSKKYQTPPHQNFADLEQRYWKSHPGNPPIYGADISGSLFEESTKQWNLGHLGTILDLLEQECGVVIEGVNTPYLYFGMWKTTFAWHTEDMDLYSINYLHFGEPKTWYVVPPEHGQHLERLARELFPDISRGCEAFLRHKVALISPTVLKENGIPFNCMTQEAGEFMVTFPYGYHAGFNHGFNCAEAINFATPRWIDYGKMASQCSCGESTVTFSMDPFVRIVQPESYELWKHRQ
# HTT ATP protect = protects HTT-Q103 PC12 cells, measured by ATP. PC12 HTT-Q103 induced, cytoprotection, ATP luminescence, 40 h. Potency, µM (series often up to 56.4 µM), for the others: cytoprotection (ATP increase), hits mostly activators. 230,000 compounds, 0.14% hits. AID 1471; active = well fitted curve in the direction sought with a large enough effect; inconclusive = small, poorly fitted or top-dose-only effect, or another doubt; inactive = no such curve, though single readings can be large; an effect the other way counts as inactive or inconclusive; also: potency is read from the fitted curve at half-maximal effect; % of control where 0% means no effect; nearly all actives have a fitted effect of over 45% in size
#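 Readout: ATPlite luminescence (ATP level). Model: stable PC12, inducible Htt exon1 Q103-GFP. Inducer: tebufenozide, 100 nM final. Compounds: dose series. No G418 in medium.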
# CBFb RUNX1 block = CBF-beta/RUNX1 interaction disruption | Q01196+Q13951 | AlphaScreen CBFb-His/RUNX1-biotin binding, biochemical | Potency, µM (highest dose often 59.8 µM), inactives show top-dose activity, negative = inhibition, usual class: inhibitors | 230,000 tested, under 10 active | AID 1477; active = well fitted curve in the direction sought with a large enough effect; inconclusive = small, poorly fitted or top-dose-only effect, or another doubt; inactive = no such curve, though single readings can be large; an effect the other way counts as inactive or inconclusive; also: % of control where 0% means no effect
#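 Read-out: AlphaScreen. Format: His-CBF-beta with biotinylated RUNX1 (30 nM each) preincubated 20 min, compound 15 min, Ni-chelate plus streptavidin beads 90 min; room temperature throughout.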
# HTT aggregate = reduces HttQ103-GFP aggregates in PC12 cells. PC12 HttQ103-GFP aggregates, Acumen cytometry, 40 h. 220,000 compounds, 1.1% hits. Potency, µM (highest dose often 46.1 µM), inactives show top-dose activity change, negative = inhibition, hits mostly inhibitors; active = well fitted curve in the direction sought with a large enough effect; inconclusive = small, poorly fitted or top-dose-only effect, or another doubt; inactive = no such curve, though single readings can be large; an effect the other way counts as inactive or inconclusive; also: potency is read from the fitted curve at half-maximal effect; % is scaled to controls: 0 for no effect and ±100 for the full control effect; nearly all actives have a fitted effect of over 60% in size
#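 Compounds (qHTS titration) were added to PC12 cells expressing an ecdysone-driven HTT exon 1 Q103–GFP fusion after induction with 100 nM tebufenozide. Aggregate formation was measured as GFP objects in cell lysates.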
# ALDH1A1 block = ALDH1A1 (human) enzyme inhibition; P00352; Purified ALDH1A1, NADH fluorescence, propionaldehyde substrate; Potency, µM (highest dose often 75.3 µM), without a hit: at the top dose activity, negative = inhibition, usual class: inhibitors; 220,000 compounds, 7.3% hits; AID 1030;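 also: potency is read from the fitted curve at half-maximal effect; plate controls were no enzyme wells and a reference inhibitor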
# Starred values were filed as active, the others as inactive; ? = inconclusive; . = no result given; ! = a repeat was not active; [ ] = remark or other dose. Unless noted, calls follow the shape of the dose curve; as a rule, active = well fitted inhibition curve with a large enough effect (not every such curve was filed as active); inconclusive = small, poorly fitted or top-dose-only effect, or another doubt; inactive = no such curve, though single readings can be large or run the other way.
SMILES,HPGD inh,JMJD2E inh,HTT ATP protect,CBFb RUNX1 block,HTT aggregate,ALDH1A1 block
Cc1nc(Nc2ccc3c(c2)OCCO3)c2c(C)c(C)sc2n1,.,-24%,-49%,-11%,-18%,?
O=C1/C(=C/c2cccnc2)SC(=S)N1Nc1ccccc1,.,-4%,26%[10 µM],-1%,-7%[9.22 µM],.
Cc1ccc(S(=O)(=O)Nc2cc(C)c(O)c(S(=O)(=O)c3ccc(C)cc3)c2)cc1,-11%,8%,-19%,8%,?,0.63µM*
CCCN1C(=O)C2(C(C(=O)c3ccc(C)o3)=C(O)C(=O)N2CCCN2CCOCC2)c2ccccc21 (stereo not given),-4%,0%,-9%[0.074 µM],0%,10%,10µM*
O=S(=O)(c1ccccc1)c1nc(-c2ccco2)oc1N1CCCCCC1,?,?,20%[10 µM],1%,-1%,0.2µM*
Oc1ccc(C2CNCc3sccc32)cc1O (stereo not given),7.1µM*,25µM*,.,19%,.,?
COc1cccc(C(=O)Nc2nc(-c3ccncc3)cs2)c1,.,-26%,-25%,?,3%,20µM*
CCC1CN(C(=O)Nc2ccc(C)cc2)c2cc(C)ccc2O1 (stereo not given),.,2%,17%[10 µM],0%,5%[9.22 µM],?
CCN(CC)S(=O)(=O)c1ccc(N2CCOCC2)c(NC(=O)c2cc(-c3ccccn3)nc3ccccc23)c1,.,13µM*,.,-6%,6%,3.5µM*
CCOC(=O)c1nnn(-c2nonc2N)c1-c1ccccc1,-6%,10%,8%,1%,-12%,-6%
O=C1c2cccc3cccc(c23)C(=O)N1CCCN1CCN(c2ccc(F)cc2)CC1,.,?,-43%,-11%,-33%,-10%
Cc1ccc(N2C(=O)c3ccccc3C2Nc2ccc(S(=O)(=O)N3CCCCC3)cc2)nc1 (stereo not given),-2%,-12%,-24%,-8%,-19%,14µM*
CSc1nc(-c2ccccc2)nc(N2CCOCC2)c1C(C)=O,.,2%,-19%,-11%,-14%,0%
N=C1/C(=C\c2ccc(-c3cccc(Cl)c3)o2)C(=O)N=C2SC=C(c3ccccc3)N12,14µM*,-2%,-9%[10 µM],6%,12%,?
CC(C)(C)n1nc2c(c1NC(=O)c1ccc(S(=O)(=O)N3CCCCC3)cc1)CS(=O)C2 (stereo not given),-1%,4%,8%,3%,-2%,25µM*
O=C(O)CCC(=O)N(Cc1ccco1)C1CC(=O)N(c2ccccc2)C1=O (stereo not given),.,6%,31%[10 µM],1%,6%[9.22 µM],.
Clc1ccccc1C1=CC(c2ccco2)n2nnnc2N1 (stereo not given),.,-3%,22%[10 µM],5%,-2%[9.22 µM],13µM*
CN(C)c1ccc(CNC2CC(C)(C)NC(C)(C)C2)cc1,-10%,0%,-16%,10%,13%,?
O=C(CSC1=NCCS1)Nc1cccc2ccccc12,14µM*,-9%,15%,-1%,9%[1.84 µM],?
Cc1ccc(NC(=O)N/C=C/c2ccc(Cl)cc2)cc1,-14%,1%,-4%,-5%,-3%,22µM*
O=C(CCSCc1ccc(Cl)cc1)NCCc1ccccc1,?,0%,36%[10 µM],5%,1%,3%
CCNC(=O)/C=C/c1cccc(Br)c1,.,.,-9%,.,1%,.
COCCCN1C(=O)C(O)=C(C(=O)c2ccco2)C1c1ccccc1 (stereo not given),-11%,-26%,4%[10 µM],4%,6%,28µM*
Cc1ccccc1Oc1nnc(-c2cccs2)c2ccccc12,.,1%,12%[10 µM],-1%,3.5µM*,6%
Cc1cc(OCC(=O)c2ccc(Br)cc2)ccc1N1C(=O)CCC1=O,14µM*,-4%,9%,16%,-17%[1.84 µM],?
SMILES,HPGD inh,JMJD2E inh,HTT ATP protect,CBFb RUNX1 block,HTT aggregate,ALDH1A1 block
COc1ccc(CCNCc2ccc(OCc3ccc(Cl)nc3)c(OC)c2)cc1OC,-6%,1%,-21%,-6%,3%,2%
COC(=O)c1ccc2c(=O)n(CCO)c(=S)[nH]c2c1,-12%,-9%,6%[0.074 µM],1%,16%,-11%
COC(=O)CSC1=C(C#N)C(c2ccccc2F)CC(=O)N1 (stereo not given),.,-15%,18%[10 µM],7%,11%[9.22 µM],.
COc1ccc2cnnc(SCC(=O)Nc3ccccc3)c2c1OC,25µM*,1%,10%[10 µM],7%,3%,?
Cc1cc(C)nc(SCCn2c(N3CCOCC3)nc3c2c(=O)[nH]c(=O)n3C)n1,.,1%,-7%,1%,21%,0%
Cc1ccc(OCc2n[nH]c(=S)n2C2CCCCC2)cc1,14µM*,?,-1%,-1%,-16%,14µM*
CCOC(=O)c1ccc(NC(=S)NNC(=O)C2(C)CC2(Cl)Cl)cc1 (stereo not given),28µM*,3%,1%[10 µM],-4%,?,10µM*
CCCc1noc2c1C(c1cc(Br)ccc1F)C(C#N)=C(N)N2 (stereo not given),.,8%,-56%,0%,39%,11µM*
Cc1ccc(-n2c(SCC(=O)Nc3cc(S(=O)(=O)N4CCOCC4)ccc3Cl)nc3ccccc3c2=O)cc1,-5%,-4%,37%[10 µM],11%,3%,5%
CSc1oc(-c2ccco2)nc1S(=O)(=O)c1ccc(Br)cc1,?,?,-1%,-1%,-23%,?
CN(C)CCCn1c(SCC(=O)Nc2sc3c(c2C#N)CCCC3)nnc1-c1ccncc1,6%,?,3%,0%,32%,7.1µM*
Clc1ccc(-n2ncc3c(N4CCCCCC4)ncnc32)cc1,?,-5%,-23%[10 µM],12%,-23%,-9%
CC(=O)N(C)c1ccc(N=Nc2c(C)[nH]n(C(N)=S)c2=O)cc1,.,-1%,-16%,-5%,12%,?
CCN(CC)C(=O)Oc1ccc2c(=O)c(-c3ccc(OC)cc3)c(C)oc2c1,-14%,-1%,6%[0.074 µM],4%,-14%,14µM*
Cc1cc(C)nc(NC(=O)c2ccc(C)c([N+](=O)[O-])c2)n1,6%,-3%,-4%[10 µM],17%,-14%,6%
Cn1c(=O)c2c(nc(CN3CCN(C(=O)c4ccco4)CC3)n2CCc2ccccc2)n(C)c1=O,-10%,0%,-11%,-5%,9%,13µM*
